Here are results for 40 compounds from PubChem BioAssay (NCI).

SMILES strings stand for the structures. Values joined by “and” are separate entries in the source; they are usually repeats but may differ in a detail not shown here. Equal entries are not always repeated. The panel holds about 83,000 compounds, 20% with a hit somewhere; the sample as a whole holds those more often.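 In brief: 96-well plates, 48 h treatment, single concentration, percent growth endpoint.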 A number with no mark means an inactive call. Active and inactive are the calls of the source.

The assay relates to NCI-H522 lung. Briefly: NCI-60 one-dose screen, 48 h (100 = growth as untreated, 0 = no growth, -100 = all killed). To be noted: 10 µM unless noted. On the procedure:
Growth inhibition of the NCI-H522 human Non-Small Cell Lung tumor cell line is measured as a screen for anti-cancer activity. Cells are grown in 96 well plates and exposed to the test compound for 48 hours. Compounds are tested at a single concentration, which is 10^-5 M for most compounds. The reported endpoint is percent growth (GI% or GIPRCNT), where numbers from 0 - 100% represent growth inhibition, and numbers from -100% - 0 represent cell death. For example, a value of 40 represents 60% growth inhibition. A value of 0 means no net growth occurred over the course of the experiment. A value of -40 indicates 40% of cells at the beginning of the experiment died by the end of the experiment. A value of -100 means all cells are dead at the end of the experiment.
NCI-60 Human Tumor Cell Lines Screen was performed using the standard one-dose NCI protocol, which is described in more detail at https://dtp.cancer.gov/discovery_development/nci-60/default.htm.
Compounds with GIPRCNT values below 10 were considered active. Activity score was based on GIPRCNT using the following formula: […]
Score is 0 for GIPRCNT values of 100 or above, 50 for GIPRCNT values of 0, and 100 for GIPRCNT values of -100.
Take `Nc1cc(-c2c[nH]c3ccc(Br)cc23)nc2cc(-c3c[nH]c4ccccc34)nn12`: the growth was -77% (active). As for `CCc1ccccc1NC(=O)N/C(N)=N/c1nc2ccccc2s1`, the figure is -53.5% (active). As for `Nc1nn2c(-c3cc4ccccc4oc3=O)ccnc2c1N=Nc1ccccc1`, the figure is 25.3%. For `COc1cc(/C=N/NC(=O)c2ccc(OCc3nc4ccc(C)cc4[nH]3)cc2)cc(OC)c1OC` the value was 28.1%. For `COc1c2c(c(Br)c3c1C(CCc1ccccc1)N(C)CC3)OCO2` (stereo not given), the growth is 56.9%. As for `COc1ccccc1NC(=O)N/N=C/c1c[nH]c2ccccc12`, the figure is -37.1% (active); as for `CC1=C(C(=O)Nc2ccccc2)C(c2cccc(Cl)c2Cl)n2c(nc3ccccc32)N1` (stereo not given), 25.3%. For `CCCn1c(NC(=O)c2cccc(C(N)=O)c2)nc2ccc(CN3CCCCC3)cc21` the value was 94.1%. On to `Cc1cc(C)c2[nH]c(=O)c(C(c3nnnn3Cc3ccc4c(c3)OCO4)N3CCN(C)CC3)cc2c1` (stereo not given), for which the growth was 120%. As for `Nc1cc2ccccc2c(=O)n1NC(=O)c1ccccc1`, the figure is 89.3%. As for `COc1ccc2[nH]c(O)c(N=Nc3nc(-c4ccc(Br)cc4)cs3)c2c1`, the figure is 19.1%. As for `COc1ccc(NC(=O)Nc2nc3ccc([N+](=O)[O-])cc3s2)cc1`, the figure is 1.25% (active); as for `COC(=O)c1c(C(=O)OC)c2c3ccccc3c3ccccc3n2c1C(=O)C(C)(C)C`, 73.6%; as for `COc1cc(/C=C/C(=O)c2cnn(-c3cc(=O)[nH]c4ccc(C)cc34)c2C)cc(OC)c1OC`, -87.1% (active). For `Cn1cc(-c2cc(N)n3nc(-c4c[nH]c5ccccc45)cc3n2)c2cc(Cl)ccc21`, the growth was -71.9% (active). For `CCc1ccc(SC2c3cc(OC)ccc3Oc3nc(N)c(C#N)c(N)c32)cc1` (stereo not given) the value was -8.76% (active); for `O=C(CSc1nnc(-c2ccc(-c3nc4ccc(Cl)cc4[nH]3)cc2)o1)Nc1ccccc1`, -3.89% (active); for `N#CC1=C(c2cccs2)Nc2c(c(-c3ccccc3)nn2-c2ccccc2)C12C(=O)Nc1ccccc12` (stereo not given), 5.69% (active).

For `CCCCN1C(=O)/C(=C\C(=O)c2cc3ccccc3oc2=O)c2ccccc21`, the growth was -19.9% (active). As for `NC1(c2ccc(-c3ccc4ncnc(NCc5ccccc5)c4c3)cn2)COC1`, the figure is 109% and 105%; as for `O=C(Nc1ccc(Cl)c(C(F)(F)F)c1)N1CCN(c2cc(-c3cn(-c4ccccc4)nc3-c3cccc(O)c3)ccn2)CC1`, -17.3% (active). As for `S=C(NCCc1ccccc1)Nc1ccc(OCc2nc3ccc(Cl)cc3[nH]2)cc1`, the figure is -26.8% (active). For `Fc1ccc(F)c(CNc2nc(SCCN3CCOCC3)nc3c2cnn3CC(Cl)c2ccc(Br)cc2)c1` (stereo not given) the value was 37.6%; for `CC[C@]12C=CCN3CC[C@@]4(c5ccc(OC)cc5N(C)[C@H]4[C@@](O)(C(=O)OC)[C@@H]1OC(=O)CCCC[P+](c1ccc(F)cc1)(c1ccc(F)cc1)c1ccc(F)cc1)[C@@H]32`, -11.6% (active). Take `O=C1CCC(N2C(=O)c3cccc(NCCOCCOCCOCCC(=O)NCCCC(=O)NC(c4ccc5c(c4)OCO5)c4cc(Cl)c5cccnc5c4O)c3C2=O)C(=O)C1` (stereo not given): the growth is 6.82% (active). As to `Cn1cc(-c2cc(N)n3nc(-c4c[nH]c5ccccc45)cc3n2)c2cc(F)ccc21`, the growth was -61.8% (active).

Take `CC(C)(C)OC(=O)N1CCC2(CC1)Oc1ccccc1[C@H]1CC(c3ccc(Br)cc3)=NN12`: the growth is 74.4%. For the compound `Nc1nnc(CS(=O)(=O)c2ccccc2)s1`, the growth was 80.8%. As for `Cc1nn(-c2ccccc2)c2nc(C)n(CC(=O)N/N=C/c3cccc([N+](=O)[O-])c3)c(=O)c12`, the growth was 92.7%.

In the case of `CS(=O)(=O)Nc1cccc(-n2c(COc3ccc(OC(F)(F)F)cc3)nc3ccccc32)c1`, the growth is 84.8% and 101%.

For the compound `Clc1ccc(-c2nc3ccc(-c4nnc(SCc5ccccc5)o4)cc3[nH]2)cc1`, the growth was 10.3%. As for `N/C(=N\c1nc2ccc([N+](=O)[O-])cc2s1)NC(=O)Nc1ccccc1Cl`, the figure is 5.69% (active); as for `O=C(Nc1nc2ccccc2s1)Nc1ccccc1Cl`, 64.1%. Consider `O=C(N=Nc1c(O)[nH]c2ccc(Br)cc12)c1ccc2nc(-c3ccc(Cl)cc3)[nH]c2c1`, for which the growth is -47.2% (active).

For the compound `CCCCCCCCCCCCCCCCCC(=O)Nc1ccc(OC)cc1`, the growth is 88.2%. For `CC(C)(C)C(=O)c1c2c(c3ccc4c5ccccc5ccc4n13)C(=O)c1ccccc1C2=O` the value was 91.5%.

Regarding `COc1ccc2c(c1)C(Sc1ccc(F)cc1)c1c(nc(N)c(C#N)c1N)O2` (stereo not given), the growth was 78.9%. For `O=S(=O)(c1nc(-c2ccc(Br)cc2)oc1-c1ccc(Cl)cc1)N1CCCC(O)C1` (stereo not given) the value was 49.2%; for `C[C@H](NC(=O)c1ccc2c(-c3ccc(C(F)(F)F)cc3)cccc2c1)c1ccccn1`, 16.9%. For `O=C1Nc2cc(-c3ccc(NS(=O)(=O)c4ccc(F)c(Cl)c4)cc3)ccc2/C1=C/c1ccc[nH]1` the value was 6.92% (active).
